The target of test [1] is Fibroblast growth factor receptor 4 (Homo sapiens) (UniProt P22455). The following applies: at 1 µM.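 Also: reported figure is the averaged percent inhibition of FGFR4, from the GSK PKIS kinase screening panel.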
Test [2] addresses Tyrosine-protein kinase Fgr (Homo sapiens) (UniProt P09769). To be noted: at 0.1 µM.
Test [3] shares this target. To be noted: at 1 µM.
Test [4] has as its target Vascular endothelial growth factor receptor 1 (Homo sapiens) (UniProt P17948). The following applies: at 0.1 µM.
Test [5] shares this target. To be noted: at 1 µM.
Test [6] deals with Receptor-type tyrosine-protein kinase FLT3 (Homo sapiens) (UniProt P36888). The following applies: at 0.1 µM.
For test [7] the target is unchanged. To be noted: at 1 µM.
Test [8] concerns T1, Receptor-type tyrosine-protein kinase FLT3 (Homo sapiens), P36888 [D835Y].
T1 sequence (whole entry): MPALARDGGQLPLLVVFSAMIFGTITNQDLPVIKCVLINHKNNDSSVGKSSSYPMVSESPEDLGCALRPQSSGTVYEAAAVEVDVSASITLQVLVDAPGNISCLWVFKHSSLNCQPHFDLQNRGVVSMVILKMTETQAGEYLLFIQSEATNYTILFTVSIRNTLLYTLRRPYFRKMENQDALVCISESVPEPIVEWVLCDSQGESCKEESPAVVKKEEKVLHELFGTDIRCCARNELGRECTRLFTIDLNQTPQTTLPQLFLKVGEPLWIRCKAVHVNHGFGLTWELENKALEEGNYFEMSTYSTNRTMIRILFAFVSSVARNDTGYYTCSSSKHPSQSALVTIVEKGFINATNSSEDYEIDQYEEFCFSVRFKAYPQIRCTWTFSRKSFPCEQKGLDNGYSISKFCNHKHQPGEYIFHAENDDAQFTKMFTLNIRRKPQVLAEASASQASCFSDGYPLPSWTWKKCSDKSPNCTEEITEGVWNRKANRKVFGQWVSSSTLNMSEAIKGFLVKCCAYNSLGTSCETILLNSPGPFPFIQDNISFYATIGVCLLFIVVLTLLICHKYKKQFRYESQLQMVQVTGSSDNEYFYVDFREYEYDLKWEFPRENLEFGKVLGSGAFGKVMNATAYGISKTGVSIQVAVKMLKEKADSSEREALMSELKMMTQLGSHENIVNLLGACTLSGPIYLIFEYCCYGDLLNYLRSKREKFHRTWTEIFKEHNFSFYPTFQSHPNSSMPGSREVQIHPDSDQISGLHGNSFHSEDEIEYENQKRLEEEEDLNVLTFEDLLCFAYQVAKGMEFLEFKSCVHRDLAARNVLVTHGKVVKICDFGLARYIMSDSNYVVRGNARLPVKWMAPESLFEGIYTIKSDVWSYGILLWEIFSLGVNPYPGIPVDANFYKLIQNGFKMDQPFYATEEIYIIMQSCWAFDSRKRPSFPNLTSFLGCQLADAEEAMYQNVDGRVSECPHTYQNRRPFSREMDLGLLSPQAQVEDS
The following applies: at 0.1 µM.

The target of test [9] is Non-receptor tyrosine-protein kinase TYK2 (Homo sapiens) (UniProt P29597). To be noted: at 1 µM.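 Also: values are mean percent inhibition of TYK2 kinase.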
Chain of Non-receptor tyrosine-protein kinase TYK2 (Homo sapiens) (P29597 whole entry): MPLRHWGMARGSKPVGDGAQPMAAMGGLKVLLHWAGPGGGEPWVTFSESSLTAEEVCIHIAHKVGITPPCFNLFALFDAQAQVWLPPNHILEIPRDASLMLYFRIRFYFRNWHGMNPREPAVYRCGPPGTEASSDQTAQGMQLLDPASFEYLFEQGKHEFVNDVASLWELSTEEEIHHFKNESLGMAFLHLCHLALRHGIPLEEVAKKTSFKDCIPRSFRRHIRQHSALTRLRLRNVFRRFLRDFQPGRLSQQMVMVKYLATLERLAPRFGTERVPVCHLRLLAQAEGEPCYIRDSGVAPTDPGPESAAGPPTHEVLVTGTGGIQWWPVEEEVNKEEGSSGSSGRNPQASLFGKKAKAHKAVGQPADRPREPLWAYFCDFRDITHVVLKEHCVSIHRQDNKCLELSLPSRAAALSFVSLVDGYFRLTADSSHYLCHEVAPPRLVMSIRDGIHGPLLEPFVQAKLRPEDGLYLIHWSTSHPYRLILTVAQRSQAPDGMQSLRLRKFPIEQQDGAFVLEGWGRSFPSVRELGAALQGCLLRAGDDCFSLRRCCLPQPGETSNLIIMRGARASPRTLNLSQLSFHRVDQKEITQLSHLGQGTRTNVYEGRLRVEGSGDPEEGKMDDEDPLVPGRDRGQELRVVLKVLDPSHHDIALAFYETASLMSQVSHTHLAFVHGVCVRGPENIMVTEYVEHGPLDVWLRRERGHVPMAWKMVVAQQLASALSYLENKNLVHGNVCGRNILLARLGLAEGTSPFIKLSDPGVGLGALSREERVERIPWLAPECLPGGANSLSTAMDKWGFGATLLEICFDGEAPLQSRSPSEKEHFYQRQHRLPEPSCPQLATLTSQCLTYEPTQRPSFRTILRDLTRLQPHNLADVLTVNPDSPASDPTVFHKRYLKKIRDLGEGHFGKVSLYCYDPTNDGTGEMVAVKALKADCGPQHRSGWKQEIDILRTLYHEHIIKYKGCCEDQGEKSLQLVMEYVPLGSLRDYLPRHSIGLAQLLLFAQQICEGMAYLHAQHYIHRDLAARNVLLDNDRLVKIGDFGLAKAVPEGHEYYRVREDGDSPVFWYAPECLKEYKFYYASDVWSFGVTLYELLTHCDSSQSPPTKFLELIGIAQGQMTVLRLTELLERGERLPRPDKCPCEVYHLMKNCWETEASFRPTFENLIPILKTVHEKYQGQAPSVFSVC
In test [10] the target is T2, Tyrosine-protein kinase receptor TYRO3 (Homo sapiens) (UniProt Q06418).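 Also: reported percentages are averaged inhibition values of TYRO3 kinase activity.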
T2 sequence (whole entry): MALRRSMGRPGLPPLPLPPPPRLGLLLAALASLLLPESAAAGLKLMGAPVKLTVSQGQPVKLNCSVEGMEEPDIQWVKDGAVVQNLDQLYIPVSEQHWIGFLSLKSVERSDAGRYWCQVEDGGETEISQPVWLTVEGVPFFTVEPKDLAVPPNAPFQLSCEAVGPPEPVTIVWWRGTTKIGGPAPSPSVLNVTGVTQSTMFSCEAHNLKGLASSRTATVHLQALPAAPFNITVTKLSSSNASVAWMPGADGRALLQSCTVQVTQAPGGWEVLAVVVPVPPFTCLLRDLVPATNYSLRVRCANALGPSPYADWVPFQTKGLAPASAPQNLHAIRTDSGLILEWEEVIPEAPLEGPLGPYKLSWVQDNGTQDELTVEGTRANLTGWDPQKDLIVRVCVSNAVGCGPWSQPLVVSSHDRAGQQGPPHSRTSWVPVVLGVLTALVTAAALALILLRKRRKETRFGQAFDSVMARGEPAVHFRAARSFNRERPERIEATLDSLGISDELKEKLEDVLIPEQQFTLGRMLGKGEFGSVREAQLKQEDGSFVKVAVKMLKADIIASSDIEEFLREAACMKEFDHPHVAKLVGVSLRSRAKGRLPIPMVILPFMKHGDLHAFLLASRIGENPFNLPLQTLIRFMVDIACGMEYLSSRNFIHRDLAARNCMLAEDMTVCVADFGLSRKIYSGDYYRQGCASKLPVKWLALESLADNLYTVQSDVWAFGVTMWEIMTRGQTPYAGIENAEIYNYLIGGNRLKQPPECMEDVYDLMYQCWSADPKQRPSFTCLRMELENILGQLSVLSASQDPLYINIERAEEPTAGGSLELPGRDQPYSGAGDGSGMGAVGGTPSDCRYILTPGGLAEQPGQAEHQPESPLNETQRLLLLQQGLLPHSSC
The following applies: at 0.1 µM.

Chain of Fibroblast growth factor receptor 4 (Homo sapiens) (P22455 22-802 limits assumed): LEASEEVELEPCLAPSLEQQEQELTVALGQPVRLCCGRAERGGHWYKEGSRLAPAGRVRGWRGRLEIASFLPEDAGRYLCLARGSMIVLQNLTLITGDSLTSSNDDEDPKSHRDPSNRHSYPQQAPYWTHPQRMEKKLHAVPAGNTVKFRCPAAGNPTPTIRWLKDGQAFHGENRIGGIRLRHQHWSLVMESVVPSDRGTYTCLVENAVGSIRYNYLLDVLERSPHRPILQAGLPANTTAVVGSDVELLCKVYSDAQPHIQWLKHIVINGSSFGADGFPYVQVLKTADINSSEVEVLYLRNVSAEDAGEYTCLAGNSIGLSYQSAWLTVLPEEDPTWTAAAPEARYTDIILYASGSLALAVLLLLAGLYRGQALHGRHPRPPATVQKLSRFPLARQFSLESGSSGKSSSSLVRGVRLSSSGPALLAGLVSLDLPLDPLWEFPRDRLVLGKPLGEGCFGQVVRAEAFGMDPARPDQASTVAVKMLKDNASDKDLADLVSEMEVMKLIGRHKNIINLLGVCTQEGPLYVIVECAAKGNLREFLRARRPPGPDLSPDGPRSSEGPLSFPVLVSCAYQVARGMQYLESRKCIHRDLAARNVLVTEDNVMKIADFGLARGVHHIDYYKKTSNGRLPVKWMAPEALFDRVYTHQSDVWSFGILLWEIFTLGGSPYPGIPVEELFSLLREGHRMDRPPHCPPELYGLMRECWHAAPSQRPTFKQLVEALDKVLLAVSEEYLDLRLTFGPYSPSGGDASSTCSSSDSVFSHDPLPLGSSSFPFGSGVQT
Chain of Tyrosine-protein kinase Fgr (Homo sapiens) (P09769 2-529 limits assumed): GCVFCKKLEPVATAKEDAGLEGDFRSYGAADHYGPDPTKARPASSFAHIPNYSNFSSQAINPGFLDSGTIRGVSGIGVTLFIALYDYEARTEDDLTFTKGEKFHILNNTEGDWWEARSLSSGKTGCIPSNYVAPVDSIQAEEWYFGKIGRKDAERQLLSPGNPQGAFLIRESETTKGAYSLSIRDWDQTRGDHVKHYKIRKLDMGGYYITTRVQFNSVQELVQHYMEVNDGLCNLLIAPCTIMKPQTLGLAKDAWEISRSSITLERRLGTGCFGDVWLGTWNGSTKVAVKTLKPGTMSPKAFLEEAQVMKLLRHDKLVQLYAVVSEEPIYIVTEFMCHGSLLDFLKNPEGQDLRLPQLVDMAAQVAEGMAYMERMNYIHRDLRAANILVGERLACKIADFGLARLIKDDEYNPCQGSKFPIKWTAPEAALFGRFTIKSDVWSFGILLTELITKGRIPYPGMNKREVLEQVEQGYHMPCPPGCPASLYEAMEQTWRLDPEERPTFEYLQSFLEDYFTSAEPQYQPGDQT
Chain of Vascular endothelial growth factor receptor 1 (Homo sapiens) (P17948 whole entry): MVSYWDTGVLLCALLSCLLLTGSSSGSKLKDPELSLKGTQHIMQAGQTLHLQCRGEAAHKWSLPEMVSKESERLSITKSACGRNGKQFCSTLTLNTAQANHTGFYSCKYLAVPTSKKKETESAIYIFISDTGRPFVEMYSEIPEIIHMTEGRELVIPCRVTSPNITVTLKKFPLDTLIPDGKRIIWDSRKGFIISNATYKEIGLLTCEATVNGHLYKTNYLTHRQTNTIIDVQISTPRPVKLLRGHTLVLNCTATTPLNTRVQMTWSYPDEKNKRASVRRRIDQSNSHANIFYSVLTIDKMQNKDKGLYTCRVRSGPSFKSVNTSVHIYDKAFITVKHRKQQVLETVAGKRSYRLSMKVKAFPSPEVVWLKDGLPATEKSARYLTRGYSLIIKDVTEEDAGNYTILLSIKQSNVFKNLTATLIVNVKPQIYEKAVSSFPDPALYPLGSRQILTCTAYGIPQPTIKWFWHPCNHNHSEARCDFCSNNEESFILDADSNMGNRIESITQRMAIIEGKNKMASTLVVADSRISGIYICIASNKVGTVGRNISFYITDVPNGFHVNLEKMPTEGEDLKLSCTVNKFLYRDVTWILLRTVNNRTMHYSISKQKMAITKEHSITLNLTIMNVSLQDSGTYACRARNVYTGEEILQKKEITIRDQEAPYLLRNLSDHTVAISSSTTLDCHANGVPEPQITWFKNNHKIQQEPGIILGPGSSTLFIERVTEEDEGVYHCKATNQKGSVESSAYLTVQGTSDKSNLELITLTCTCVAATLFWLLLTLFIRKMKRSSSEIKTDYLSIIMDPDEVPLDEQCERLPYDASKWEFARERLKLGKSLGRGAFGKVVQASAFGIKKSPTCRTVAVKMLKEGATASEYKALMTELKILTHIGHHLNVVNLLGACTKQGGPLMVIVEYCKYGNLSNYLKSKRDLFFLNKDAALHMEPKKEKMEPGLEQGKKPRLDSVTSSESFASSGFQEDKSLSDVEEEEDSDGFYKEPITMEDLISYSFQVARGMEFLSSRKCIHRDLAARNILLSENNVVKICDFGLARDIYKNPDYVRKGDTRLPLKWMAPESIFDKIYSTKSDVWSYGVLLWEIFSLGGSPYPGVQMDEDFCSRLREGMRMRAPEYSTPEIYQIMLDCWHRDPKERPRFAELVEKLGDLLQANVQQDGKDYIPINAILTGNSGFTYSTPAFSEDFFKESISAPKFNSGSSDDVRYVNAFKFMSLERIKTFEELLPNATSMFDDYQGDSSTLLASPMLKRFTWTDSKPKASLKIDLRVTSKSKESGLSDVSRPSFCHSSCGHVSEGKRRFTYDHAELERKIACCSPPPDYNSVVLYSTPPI

One may read the inhibition as the change of the read-out against control, counted positive when it falls. For `CC(=O)Nc1cccc(C#Cc2cncnc2Nc2ccc(OCc3cccc(F)c3)c(Cl)c2)c1`, the inhibition was 1.74% in [1]; 2.84% in test [2]; 9.6% in test [3]; 2.19% in test [4]; 3.25% in test [5]; 2.59% in [6]. Moreover, the inhibition was 2.38% in test [7], -3.37% in test [8], 0.26% in [9] and 3.62% in test [10].

Consider `Cc1ccc(O)cc1Nc1ccnc2cc(-c3ccccn3)ccc12`, for which the inhibition was 30.8% in test [1]; 52.2% in [2]; 82.7% in [3]; 82.1% in [4]; 95.7% in [5]; 3.74% in test [6]. Besides, the inhibition in test [7] was 4.17%; in test [8], 1.48%; in test [9], -4%; in [10], 4.12%.

For `O=C(Nc1n[nH]c2cc(-c3ccc(F)cc3)ccc12)C1CC1`, the inhibition was 1.06% in test [1]; 1.35% in test [2]; 9.07% in test [3]; -0.63% in test [4]; 0.79% in test [5]; 1.99% in [6]. The inhibition is 3.69% in [7], -0.06% in test [8], -3.58% in test [9] and 4% in test [10].

Turning to `O=S(=O)(CCNCc1ccc(-c2ccc3ncnc(Nc4ccc(OCc5cccc(F)c5)c(Cl)c4)c3c2)o1)c1ccccc1`, the inhibition was determined as 1.88% in [1]; 2.78% in [2]; 5.07% in test [3]; 2.06% in test [4]; 4.7% in test [5]; 5.79% in test [6]. Besides, the inhibition is 4.97% in [7], -2.76% in test [8], -2.79% in test [9] and 1.84% in test [10].

As for `CNC(=O)c1cc(-c2ccc(F)cc2)cc(-c2ccc(S(=O)(=O)N3CCCC3)cc2)c1N`, the inhibition in [1] was 0.22%; in test [2], 0.33%; in test [3], 2.93%; in test [4], 2.17%; in test [5], -0.47%; in test [6], 3.03%. Also, the inhibition in [7] was 1.85%; in test [8], -1.38%; in test [9] it was -1.28%; in test [10] it was 1.59%.

Regarding `COc1cc(/C=N/Nc2ncnc3[nH]ncc23)ccc1O`, the inhibition in test [1] was 2.77%; in test [2], 12.4%; in test [3], 52.6%; in test [4], 2.92%; in test [5] it was 10.6%; in [6], 3.29%. Further, the inhibition is 17.4% in [7], 3.54% in [8], 4.1% in test [9] and 4.61% in test [10].

For `CCn1cc(-c2ccnc3[nH]ccc23)c(-c2cccc(NC(=O)Nc3ccc(OCc4ccccc4)cc3)c2)n1`, the inhibition was 3.27% in test [1]; 7.42% in [2]; 34.1% in test [3]; -3.05% in [4]; 2.9% in test [5]; -1.9% in [6]. Further, the inhibition was -2.19% in test [7], -9.12% in test [8], 0.52% in [9] and 0.03% in test [10].

Take `CCNC(=O)O[C@H]1CN[C@H](C#Cc2cc3ncnc(Nc4ccc(OCc5cccc(F)c5)c(Cl)c4)c3s2)C1`: the inhibition was -0.06% in [1]; 1.28% in test [2]; 1.88% in [3]; 2.51% in test [4]; 1.26% in [5]; 2.06% in test [6]. Also, the inhibition was 2.34% in [7], 3.08% in test [8], -3.06% in test [9] and 2.91% in test [10].

`c1ccc(COc2ccc(Nc3ncnc4ccc(-c5ccco5)cc34)cc2)cc1`: the inhibition in test [1] was 0.84%; in [2] it was 3.1%; in test [3] it was 7.56%; in test [4], -2.31%; in test [5], -0.13%; in test [6] it was 0.33%. In addition, the inhibition in [7] is 3.12%; in test [8] it was -0.59%; in test [9], -2.46%; in [10], 0.34%.

Turning to `COc1cc2c(cc1Nc1nc(Nc3ccsc3C(N)=O)c3cc[nH]c3n1)N(C(=O)CN(C)C)CCC2(C)C`, the inhibition in [1] was 4.78%; in test [2], 1.11%; in [3] it was 6.75%; in test [4], 1.44%; in [5], 1.83%; in test [6], 4.2%. Besides, the inhibition in test [7] is 13%; in [8], 0.35%; in [9] it was -1.34%; in test [10] it was 3.88%.

For the origin of these results see ChEMBL document CHEMBL1961873, “Compounds: GSK PKIS; Assays: Nanosyn kinase panel” (2012).
